Experimental data taken from PubChem BioAssay (NCATS).
Inconclusive results are not listed. Calls of active or inactive are those of the source. The call rests on the fitted dose curve; in most records, active means well fitted curve in the direction sought with a large enough effect; inconclusive means small, poorly fitted or top-dose-only effect, or another doubt; inactive means no such curve, though single readings can be large; an effect the other way counts as inactive or inconclusive.

How the values were obtained:
[1] = Cell Viability - H-4-II-E (AID 543);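 further: cells exposed to compound for 40 hours; on the % scale 0 is the no-effect control and ±100 the full control effect; nearly all actives have a fitted effect of over 35% in size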
Method in brief: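 Here, cytotoxicity is measured in the rat hepatoma line H-4-II-E as loss of intracellular ATP after 40 hr compound treatment, detected by luciferase luminescence.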

[2] = Cell Viability - SH-SY5Y (AID 544); conditions: SH-SY5Y neuroblastoma cell viability; viability change, negative = cytotoxic: at 92.2 µM (top of the series);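 further: cells exposed to compound for 40 hours; nearly all actives have a fitted effect of over 55% in size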
Method in brief: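 Cytotoxicity is scored as a concentration-dependent fall in intracellular ATP in human SH-SY5Y cells treated 40 hr in complete culture medium. Potency is expressed as AC50 from a Hill equation fit.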

[3] = Cell Viability - Renal Proximal Tubule (AID 545);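 further: cells exposed to compound for 40 hours; nearly all actives have a fitted effect of over 40% in size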
Method in brief: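 Primary rat renal proximal tubule cells (1000/well) were treated with compounds for 40 hr at 37 °C in complete medium. Intracellular ATP was measured by CellTiter-Glo luminescence, and AC50 values came from Hill-equation fits of concentration-response data.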

[4] = Cell Viability - Mesenchymal (AID 546);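 further: cells exposed to compound for 40 hours before reading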
Method in brief: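 Normal human renal glomerulus-derived kidney mesenchymal cells, 1000 per well in complete medium, were treated with compounds for 40 hr at 37 °C. Viability was read as intracellular ATP by CellTiter-Glo luminescence; AC50 values came from Hill-equation fits of qHTS concentration-response data.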

[5] = Cellular Toxicity (caspase-3) HepG2 (AID 654);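 further: cells exposed to compound for 16 hours before reading; 0% = DMSO alone and 100% = caspase signal from 100 µM tamoxifen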
Method in brief: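 qHTS, HepG2, 1500 cells/well, complete medium; cpd 16 h 37 °C; Caspase-Glo 3/7, 20 min RT; lum. Norm: DMSO vs 100 uM tamoxifen; AC50 Hill fit.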

[6] = Cellular Toxicity (caspase-3) Jurkat (AID 655); conditions: Jurkat caspase-3 activation, luminescence; caspase-3 activation: at 92.2 µM (top of the series), DMSO = 0%, tamoxifen = 100%;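 further: cells exposed to compound for 16 h at 37 °C before reading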
Method in brief: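 Jurkat cells (5000/well) in complete medium were treated with compounds for 16 hr at 37 °C, then Caspase-Glo 3/7 luminescence was read after 20 min at room temperature. Data normalized to DMSO (basal) and 100 uM tamoxifen (100%); AC50 from Hill fit.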

[7] = Cellular Toxicity (caspase-3) HUV-EC-C (AID 656)
Method in brief: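 HUV-EC-C endothelial cells, 1000/well, were pre-incubated 5 hr at 37°C, then exposed to compounds for 16 hr at 37°C. Caspase-Glo 3/7 luminescence was read after 20 min at room temperature. AC50 came from Hill fits, normalized to DMSO and 100 uM tamoxifen.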

[8] = Cellular Toxicity (caspase-3) SHSY5Y (AID 657)
Method in brief: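 SH-SY5Y human neuroblastoma cells (1500/well) were treated with compounds for 16 h at 37 °C, then Caspase-Glo 3/7 luminescence was read after 1 h at room temperature. Data normalized to DMSO and 10 uM staurosporine; AC50 from Hill fits.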

[9] = Cellular Toxicity (caspase-3) BJ (AID 658);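 further: 0% = DMSO basal and 100% = 10 µM staurosporine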
Method in brief: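 Luminescent aminoluciferin-substrate cleavage reports caspase 3/7 activity in normal human BJ fibroblasts after 16 hr compound exposure at 37 °C. Normalized to DMSO (basal) and 10 uM staurosporine (100%); AC50 from Hill fit of concentration-response.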

[10] = Cellular Toxicity (caspase-3) MRC-5 (AID 659);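 further: 0% = DMSO basal and 100% = 10 µM staurosporine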
Method in brief: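 Luminescence from caspase-cleaved aminoluciferin substrate (Caspase-Glo 3/7, 1 hr RT) reports caspase 3/7 activity in MRC-5 lung fibroblasts after 16 hr compound exposure. Normalized to DMSO basal and 10 uM staurosporine as 100%; AC50 from Hill fits.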

[11] = Cellular Toxicity (caspase-3) Mesangial (AID 660); conditions: mesangial cells, normalized: DMSO 0%, 100 µM tamoxifen 100%; at 91.7 µM (top of the series);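 further: combined caspase 3 and 7 activity read by Caspase-Glo luminescence; cells exposed to compound for 16 h before the caspase read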
Method in brief: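 Concentration-response qHTS: compound-induced rise in caspase 3/7 luminescence in human mesangial cells after 16 h, normalized to DMSO and 100 uM tamoxifen controls.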

[12] = Cellular Toxicity (caspase-3) SK-N-SH (AID 661);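 further: 0% = DMSO basal and 100% = 10 µM staurosporine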
Method in brief: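 Caspase 3/7 activation is measured as a luminescence increase from aminoluciferin released by substrate cleavage in SK-N-SH cells after 16 hr compound treatment; values are AC50 from concentration-response curves.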

[13] = Cellular Toxicity (caspase-3) H-4-II-E (AID 663); conditions: H-4-II-E rat hepatoma, scaled: DMSO 0%, 100 µM tamoxifen 100%; at 92.2 µM (top of the series);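 further: cells exposed to compound for 16 hr before readout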
Method in brief: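 Luminescence from caspase-cleaved aminoluciferin substrate, read 20 min after reagent addition, reports caspase 3/7 activation in rat H-4-II-E cells after 16 hr compound exposure. Normalized to DMSO (basal) and 100 uM tamoxifen (100%); AC50 from Hill fits.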

[14] = Cellular Toxicity (caspase-3) Hek293 (AID 664); conditions: HEK293 caspase-3 activation, DMSO = 0%, 100 µM tamoxifen = 100%; at 92.2 µM (top of the series);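 further: cells exposed to compound for 16 h at 37 °C before readout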
Method in brief: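 Activation of caspase-3/7 is measured as increased luminescence from cleaved peptide-aminoluciferin substrate in HEK293 cells treated 16 hours at 37 °C. AC50 values come from Hill-equation fits of concentration-response data.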

[15] = Cellular Toxicity (caspase-3) N2a (AID 665);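 further: compound exposure lasted 16 h at 37 °C before readout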
Method in brief: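 Plated mouse neuroblastoma N2a cells received titrated compounds for 16 h in complete medium. Caspase activity was then detected with a peptide-aminoluciferin luminescent reagent.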

[16] = Cellular Toxicity (caspase-3) NIH 3T3 (AID 666);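 further: 0% = DMSO basal and 100% = 100 µM tamoxifen stimulation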
Method in brief: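 Concentration-response qHTS in NIH 3T3 mouse fibroblasts scores caspase-3/7 activation as rising luminescence after 16 hr compound exposure. Signals are scaled between DMSO-only and 100 uM tamoxifen.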

[17] = Cellular Toxicity (caspase-3) Renal Proximal Tubule (AID 667); conditions: Potency: caspase-3 activation;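 further: cells exposed to compound for 16 hours at 37 °C before detection; 0% = DMSO basal and 100% = 10 µM staurosporine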
Method in brief: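 Primary rat proximal tubule cells, 1000/well, 5 h plating at 37 °C, then compound 16 h at 37 °C. Caspase-Glo 3/7 reagent, 1 h RT, luminescence. Normalized to DMSO (basal) and 10 uM staurosporine (100%); Hill-fit AC50.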

[18] = target: Cytochrome P450 3A4 (Homo sapiens) (UniProt P08684); experiment: qHTS Assay for Inhibitors and Substrates of Cytochrome P450 3A4 (AID 884); further: on the % scale 0 is the no-effect control and ±100 the full control effect; nearly all actives have a fitted effect of over 50% in size
Method in brief: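 20 nM human CYP3A4 with 25 uM Luciferin-PPXE (at KM) in 200 mM KPO4, preincubated 10 min with compound; NADPH regeneration started a 60 min RT reaction. Luciferin detected by luminescence, normalized to 57 uM ketoconazole as full inhibition.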

[19] = Cell Viability - LYMP2-001 (AID 921);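 further: 0% = DMSO only and full inhibition = tetraoctylammonium bromide control wells; nearly all actives have a fitted effect of over 70% in size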
Method in brief: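 Human lymphoblastoid cells (Coriell), 2500 per well, were preincubated 5 hr at 37 C, then exposed to compounds in complete medium for 24 hr at 37 C. Cellular ATP was read by CellTiter-Glo luminescence; AC50 from Hill fits of concentration-response data.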

Cytochrome P450 3A4 (Homo sapiens), sequence (P08684 whole entry, looked up): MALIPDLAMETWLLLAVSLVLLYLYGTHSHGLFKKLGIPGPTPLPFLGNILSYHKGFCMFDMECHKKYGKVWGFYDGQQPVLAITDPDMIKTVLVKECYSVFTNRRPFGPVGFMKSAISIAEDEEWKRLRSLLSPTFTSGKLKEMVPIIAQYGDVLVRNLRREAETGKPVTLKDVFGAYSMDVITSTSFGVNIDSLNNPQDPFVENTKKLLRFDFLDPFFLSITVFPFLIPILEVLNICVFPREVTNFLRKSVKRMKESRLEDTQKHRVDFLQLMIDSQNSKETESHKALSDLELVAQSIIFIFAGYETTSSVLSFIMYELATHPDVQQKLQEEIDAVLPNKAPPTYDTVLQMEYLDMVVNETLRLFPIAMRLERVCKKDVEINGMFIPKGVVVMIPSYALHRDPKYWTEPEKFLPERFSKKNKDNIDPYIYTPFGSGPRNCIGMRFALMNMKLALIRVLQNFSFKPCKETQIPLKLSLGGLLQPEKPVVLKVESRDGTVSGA

O=C(O)c1ccccc1[N+](=O)[O-]
inactive: Potency [1] | Potency [2] | Potency [3] | Potency [4] | Potency [5] | caspase-3 activation [6] -0.644% | outcome [7] | outcome [8] | outcome [9] | outcome [10] | caspase-3 activation [11] 0.745% | outcome [12] | caspase-3 activation [13] 1.85% | caspase-3 activation [14] 2.82% | outcome [15] | outcome [16] | Potency [17] | Potency [18] | Potency [19]

N#Cc1ccccc1
inactive: Potency [1] | Potency [2] | Potency [3] | Potency [4] | Potency [5] | caspase-3 activation [6] -1.39% | outcome [7] | outcome [8] | outcome [9] | outcome [10] | caspase-3 activation [11] -0.669% | outcome [12] | caspase-3 activation [13] 0.346% | caspase-3 activation [14] 1.36% | outcome [15] | outcome [16] | Potency [17] | Potency [18] | Potency [19]

FC(F)(F)c1ccccc1Cl
inactive: Potency [1] | Potency [2] | Potency [3] | Potency [4] | Potency [5] | caspase-3 activation [6] 2.68% | outcome [7] | outcome [8] | outcome [9] | outcome [10] | caspase-3 activation [11] 1.05% | outcome [12] | caspase-3 activation [13] 0.997% | caspase-3 activation [14] -1.13% | outcome [15] | outcome [16] | Potency [17] | Potency [18] | Potency [19]

ClC/C=C/CCl
inactive: Potency [1] | Potency [2] | Potency [3] | Potency [4] | Potency [5] | caspase-3 activation [6] 1.47% | outcome [7] | outcome [8] | outcome [9] | outcome [10] | caspase-3 activation [11] 0.143% | outcome [12] | caspase-3 activation [13] 3.85% | caspase-3 activation [14] 1.61% | outcome [15] | outcome [16] | Potency [17]

O=C(O)CN(CC(=O)O)CC(=O)O
inactive: Potency [1] | Potency [2] | Potency [3] | Potency [4] | Potency [5] | caspase-3 activation [6] 1.43% | outcome [7] | outcome [8] | outcome [9] | outcome [10] | caspase-3 activation [11] 1.04% | outcome [12] | caspase-3 activation [13] 2.27% | caspase-3 activation [14] 0.365% | outcome [15] | outcome [16] | Potency [17] | Potency [18] | Potency [19]

CCN(Cc1ccccc1)c1ccccc1
inactive: Potency [1] | Potency [2] | Potency [3] | Potency [4] | Potency [5] | caspase-3 activation [6] 1.93% | outcome [7] | outcome [8] | outcome [9] | outcome [10] | caspase-3 activation [11] -0.109% | outcome [12] | caspase-3 activation [13] 0.0577% | caspase-3 activation [14] -1.67% | outcome [15] | outcome [16] | Potency [17] | Potency [18] | Potency [19]

C=C(C)C(=O)OCCCCCCCCCC
inactive: Potency [1] | Potency [2] | Potency [3] | Potency [4] | Potency [5] | caspase-3 activation [6] -0.118% | outcome [7] | outcome [8] | outcome [9] | outcome [10] | caspase-3 activation [11] -0.0364% | outcome [12] | caspase-3 activation [13] -0.285% | caspase-3 activation [14] 2.37% | outcome [15] | outcome [16] | Potency [17] | Potency [18] | Potency [19]
